Data taken from PubChem BioAssay AID588651 (The Scripps Research Institute Molecular Screening Center, 2011).
Activity calls are given as the source filed them. Rule as the data show it: active = inhibition above about 65%; inactive = the rest.

These compounds were tested on Antitargets (assay: Fam108b inhibitors and proteome off-target selectivity – biochemical, gel-based ABPP, recombinant soluble Fam108b, HTS hits, complex proteome, late-stage follow-up (AID 588651;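 also: Fam108b spiked into mouse brain membrane proteome; tested at 20 µM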)). Conditions: FP-rhodamine labeling in proteome.
In the case of `COc1cccc(C=NNC(=O)c2[nH]c(C)c(C(=O)NN=Cc3cccc(OC)c3O)c2C)c1O`, the outcome is reported as “active”. `O=C(NCC1CC1)c1ccc(Nc2nc3ccc(Br)cc3[nH]2)cc1` was tested, and the outcome was “inactive”. `CCc1ccc(S(=O)(=O)N=C2C=C(Sc3ncn[nH]3)C(=O)c3ccccc32)cc1` was tested, and the outcome was “inactive”. With `Cc1ccc(S(=O)(=O)N=C2C=C(Sc3ncn[nH]3)C(=O)c3ccccc32)cc1` the outcome was “inactive”. With `CCN(CC)c1ccc(C2Nc3cccc4cccc(c34)N2)c(O)c1` the outcome was “inactive”. In the case of `O=C(NC1CCCCC1)c1sc(=S)n2c1[nH]c(=O)c1ccccc12`, the outcome is reported as “inactive”. In the case of `CC1CCN(S(=O)(=O)c2ccc(C(=O)Nc3ccccc3-c3nc4ccccc4[nH]3)cc2)CC1`, the outcome is reported as “inactive”. `O=C(Nc1ccc(-c2csc(Nc3ccc(Cl)cc3)n2)cc1)c1cccc(C(F)(F)F)c1` was tested, and the outcome was “active”. `COc1cccc(C=NNc2nc(Nc3ccc([N+](=O)[O-])cc3)nc(N3CCCC3)n2)c1O` was tested, and the outcome was “inactive”. In the case of `Nc1cc(C(=O)O)c(N)c2c1C(=O)c1ccccc1C2=O`, the outcome is reported as “inactive”. `O=C(Nc1ccc(-c2csc(Nc3cccc(C(F)(F)F)c3)n2)cc1)c1cccc(C(F)(F)F)c1` was tested, and the outcome was “inactive”. For `O=[N+]([O-])c1ccc(NN=Cc2c[nH]c3ccccc23)c(S(=O)(=O)Nc2ccc(Cl)cc2)c1`, the outcome was “inactive”. In the case of `Nc1ccc2nc(-c3cccc(-c4nc5ccc(N)cc5[nH]4)c3)[nH]c2c1`, the outcome is reported as “inactive”. With `CCn1nc([N+](=O)[O-])c(C(C#N)c2nc3cc(C(F)(F)F)ccc3s2)c(Cl)c1=O` (stereo not given) the outcome was “inactive”. In the case of `Cc1ccc(-n2c(O)c(/C=N/Nc3ccc(S(=O)(=O)N4CCOCC4)cc3[N+](=O)[O-])c3ccccc3c2=O)c(C)c1`, the outcome is reported as “inactive”.
